Test results published in publication PMC7862700, “An all-to-all approach to the identification of sequence-specific readers for epigenetic DNA modifications on cytosine”.

Experiments:
Assay in all cases: DAPPL (digital affinity profiling via proximity ligation, sequencing); 10 mM Tris-HCl pH 7.5, 50 mM NaCl, 1 mM DTT, 4% glycerol, room temperature, 30 min; GST-TFs on glutathione beads, 16-mer random dsDNA library, 0.1% formaldehyde crosslink after washing; high values mean tight binding
FLI1 = biological target: T1, FLI1 (Homo sapiens, UniProt Q01543 1-452); settings: protein: recombinant; tags: N-terminal GST; dsDNA, one strand shown
T1 sequence: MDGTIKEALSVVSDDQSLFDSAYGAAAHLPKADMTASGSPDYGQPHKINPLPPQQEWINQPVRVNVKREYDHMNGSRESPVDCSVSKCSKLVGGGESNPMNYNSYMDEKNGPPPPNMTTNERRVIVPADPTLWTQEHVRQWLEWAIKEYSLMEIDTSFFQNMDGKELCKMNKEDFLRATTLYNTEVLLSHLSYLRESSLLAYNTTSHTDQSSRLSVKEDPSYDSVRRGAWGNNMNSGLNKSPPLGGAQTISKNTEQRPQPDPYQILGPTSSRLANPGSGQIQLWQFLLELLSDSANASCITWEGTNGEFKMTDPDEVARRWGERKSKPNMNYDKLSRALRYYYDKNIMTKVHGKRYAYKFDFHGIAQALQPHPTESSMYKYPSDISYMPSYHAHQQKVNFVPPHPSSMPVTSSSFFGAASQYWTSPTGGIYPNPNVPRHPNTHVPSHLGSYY
Procedure, shortened: (§1)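 Yeast served to express human transcription factors as GST fusions, which were then captured on glutathione beads and labelled with DNA barcodes. Pooled with a tag-only sample, they were incubated with 200 nmole of a 16-mer random double-stranded DNA library for 30 min at room temperature in Tris/NaCl/DTT/glycerol buffer, washed, crosslinked with 0.1% formaldehyde, ligated by proximity, amplified by PCR and sequenced. Dividing each hexamer's read frequency for a factor by its frequency for the tag-only sample gives the binding signal.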

ELK1 = biological target: T2, ELK1 (Homo sapiens, UniProt P19419 1-428); settings: protein: recombinant; tags: N-terminal GST; dsDNA, one strand shown
T2 sequence: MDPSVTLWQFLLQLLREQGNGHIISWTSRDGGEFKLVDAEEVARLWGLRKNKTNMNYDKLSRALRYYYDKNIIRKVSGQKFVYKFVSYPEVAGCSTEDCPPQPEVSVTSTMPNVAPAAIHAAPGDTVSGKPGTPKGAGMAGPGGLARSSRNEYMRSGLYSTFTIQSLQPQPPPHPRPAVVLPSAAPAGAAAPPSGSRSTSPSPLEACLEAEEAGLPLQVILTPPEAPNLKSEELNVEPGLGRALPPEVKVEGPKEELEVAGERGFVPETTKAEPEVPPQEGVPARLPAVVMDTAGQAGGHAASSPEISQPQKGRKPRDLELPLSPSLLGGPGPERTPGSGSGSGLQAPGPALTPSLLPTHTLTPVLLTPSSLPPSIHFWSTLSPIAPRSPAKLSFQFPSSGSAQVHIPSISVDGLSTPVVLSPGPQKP
Procedure, shortened: as §1

GABPA = biological target: T3, GABPA (Homo sapiens, UniProt Q06546 1-454); settings: protein: recombinant; tags: N-terminal GST; dsDNA, one strand shown
T3 sequence: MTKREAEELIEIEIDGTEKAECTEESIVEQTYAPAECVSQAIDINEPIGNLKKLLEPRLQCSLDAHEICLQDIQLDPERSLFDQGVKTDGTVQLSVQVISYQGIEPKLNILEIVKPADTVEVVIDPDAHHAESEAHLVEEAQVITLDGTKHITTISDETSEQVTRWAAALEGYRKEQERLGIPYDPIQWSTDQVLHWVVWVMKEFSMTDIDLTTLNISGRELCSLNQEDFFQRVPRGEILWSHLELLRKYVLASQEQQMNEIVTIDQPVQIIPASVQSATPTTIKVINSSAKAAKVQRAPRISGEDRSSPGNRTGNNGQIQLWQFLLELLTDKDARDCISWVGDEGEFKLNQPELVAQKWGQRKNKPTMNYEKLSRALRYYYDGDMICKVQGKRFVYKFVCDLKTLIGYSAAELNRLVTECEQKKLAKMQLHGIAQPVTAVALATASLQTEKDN
Procedure, shortened: as §1

ERG = biological target: T4, ERG (Homo sapiens, UniProt P11308 1-479); settings: protein: recombinant; tags: N-terminal GST; dsDNA, one strand shown
T4 sequence: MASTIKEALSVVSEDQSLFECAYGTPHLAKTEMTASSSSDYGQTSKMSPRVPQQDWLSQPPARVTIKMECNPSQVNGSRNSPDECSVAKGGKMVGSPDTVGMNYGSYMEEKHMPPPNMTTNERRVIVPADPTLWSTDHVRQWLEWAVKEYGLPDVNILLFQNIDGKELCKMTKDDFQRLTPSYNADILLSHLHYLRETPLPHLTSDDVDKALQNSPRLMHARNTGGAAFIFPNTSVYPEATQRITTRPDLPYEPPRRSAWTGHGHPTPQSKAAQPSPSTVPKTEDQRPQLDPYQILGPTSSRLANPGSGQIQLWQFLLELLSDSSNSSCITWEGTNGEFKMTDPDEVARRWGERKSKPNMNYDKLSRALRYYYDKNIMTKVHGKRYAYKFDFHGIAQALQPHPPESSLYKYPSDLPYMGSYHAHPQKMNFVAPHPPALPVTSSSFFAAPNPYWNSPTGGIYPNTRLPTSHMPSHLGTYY
Procedure, shortened: as §1

ELF1 = ELF1 (Homo sapiens, UniProt P32519 1-619); settings: protein: recombinant; tags: N-terminal GST; dsDNA, one strand shown
Sequence of ELF1 (P32519 whole entry): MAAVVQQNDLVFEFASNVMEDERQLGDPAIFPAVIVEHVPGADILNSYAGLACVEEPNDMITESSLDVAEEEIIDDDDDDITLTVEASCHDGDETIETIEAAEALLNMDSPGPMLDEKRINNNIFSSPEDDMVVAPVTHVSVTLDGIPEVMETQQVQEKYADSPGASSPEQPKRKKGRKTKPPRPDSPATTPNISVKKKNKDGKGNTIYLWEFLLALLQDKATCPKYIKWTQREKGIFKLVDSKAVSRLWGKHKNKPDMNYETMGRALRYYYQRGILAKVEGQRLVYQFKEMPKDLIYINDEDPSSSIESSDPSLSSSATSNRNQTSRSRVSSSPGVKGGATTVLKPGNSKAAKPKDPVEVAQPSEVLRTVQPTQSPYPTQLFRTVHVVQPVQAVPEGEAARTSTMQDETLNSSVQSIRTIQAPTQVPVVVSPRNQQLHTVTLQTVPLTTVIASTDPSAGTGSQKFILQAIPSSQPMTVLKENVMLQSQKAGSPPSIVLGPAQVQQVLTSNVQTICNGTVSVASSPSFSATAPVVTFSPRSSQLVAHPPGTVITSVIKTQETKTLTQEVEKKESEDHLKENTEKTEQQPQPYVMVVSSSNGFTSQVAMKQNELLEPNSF
Procedure, shortened: as §1

EHF = biological target: T5, EHF (Homo sapiens, UniProt Q9NZC4 1-300); settings: protein: recombinant; tags: N-terminal GST; dsDNA, one strand shown
T5 sequence: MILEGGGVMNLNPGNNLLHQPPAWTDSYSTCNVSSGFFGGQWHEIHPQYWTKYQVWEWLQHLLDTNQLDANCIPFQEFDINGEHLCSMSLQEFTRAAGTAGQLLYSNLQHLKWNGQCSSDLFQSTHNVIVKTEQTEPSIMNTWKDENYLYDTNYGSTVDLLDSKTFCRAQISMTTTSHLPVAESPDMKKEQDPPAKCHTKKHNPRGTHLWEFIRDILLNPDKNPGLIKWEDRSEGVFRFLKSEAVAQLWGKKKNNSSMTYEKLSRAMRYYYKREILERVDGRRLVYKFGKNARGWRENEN
Procedure, shortened: as §1

SPI1 = SPI1 (Homo sapiens, UniProt P17947 1-270); settings: protein: recombinant; tags: N-terminal GST; dsDNA, one strand shown
Procedure, shortened: as §1

SPIB = SPIB (Homo sapiens, UniProt Q01892 1-262); settings: protein: recombinant; tags: N-terminal GST; dsDNA, one strand shown
Sequence of SPIB (Q01892 whole entry): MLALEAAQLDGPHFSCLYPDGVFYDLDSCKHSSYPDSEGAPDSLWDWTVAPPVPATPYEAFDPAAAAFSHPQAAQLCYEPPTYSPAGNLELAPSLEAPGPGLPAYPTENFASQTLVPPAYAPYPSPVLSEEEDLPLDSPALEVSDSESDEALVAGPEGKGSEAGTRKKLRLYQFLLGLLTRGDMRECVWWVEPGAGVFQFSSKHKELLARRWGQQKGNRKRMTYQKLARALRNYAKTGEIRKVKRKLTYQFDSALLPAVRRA
Procedure, shortened: as §1

ELK3 = biological target: T6, ELK3 (Homo sapiens, UniProt P41970 1-407); settings: protein: recombinant; tags: N-terminal GST; dsDNA, one strand shown
T6 sequence: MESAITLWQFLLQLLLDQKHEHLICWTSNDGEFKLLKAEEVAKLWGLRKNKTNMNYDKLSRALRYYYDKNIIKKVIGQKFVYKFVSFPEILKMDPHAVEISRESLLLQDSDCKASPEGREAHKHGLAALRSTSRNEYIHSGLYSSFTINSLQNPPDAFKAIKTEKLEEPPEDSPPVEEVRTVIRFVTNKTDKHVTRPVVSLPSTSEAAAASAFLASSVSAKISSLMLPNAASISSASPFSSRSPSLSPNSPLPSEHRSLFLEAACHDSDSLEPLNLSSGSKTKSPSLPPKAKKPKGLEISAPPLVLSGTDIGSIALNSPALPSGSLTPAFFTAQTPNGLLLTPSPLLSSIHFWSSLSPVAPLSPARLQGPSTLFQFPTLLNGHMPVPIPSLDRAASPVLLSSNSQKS
Procedure, shortened: as §1

FEV = biological target: T7, FEV (Homo sapiens, UniProt Q99581 1-238); settings: protein: recombinant; tags: N-terminal GST; dsDNA, one strand shown
T7 sequence: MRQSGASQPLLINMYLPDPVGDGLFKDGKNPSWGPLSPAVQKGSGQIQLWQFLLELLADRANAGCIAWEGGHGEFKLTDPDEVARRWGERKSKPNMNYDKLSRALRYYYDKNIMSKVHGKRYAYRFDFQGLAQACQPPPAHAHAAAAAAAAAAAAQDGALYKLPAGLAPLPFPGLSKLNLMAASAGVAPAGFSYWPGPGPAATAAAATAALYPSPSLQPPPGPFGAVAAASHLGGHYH
Procedure, shortened: as §1

ETV5 = ETV5 (Homo sapiens, UniProt P41161 1-510); settings: protein: recombinant; tags: N-terminal GST; dsDNA, one strand shown
Sequence of ETV5 (P41161 whole entry): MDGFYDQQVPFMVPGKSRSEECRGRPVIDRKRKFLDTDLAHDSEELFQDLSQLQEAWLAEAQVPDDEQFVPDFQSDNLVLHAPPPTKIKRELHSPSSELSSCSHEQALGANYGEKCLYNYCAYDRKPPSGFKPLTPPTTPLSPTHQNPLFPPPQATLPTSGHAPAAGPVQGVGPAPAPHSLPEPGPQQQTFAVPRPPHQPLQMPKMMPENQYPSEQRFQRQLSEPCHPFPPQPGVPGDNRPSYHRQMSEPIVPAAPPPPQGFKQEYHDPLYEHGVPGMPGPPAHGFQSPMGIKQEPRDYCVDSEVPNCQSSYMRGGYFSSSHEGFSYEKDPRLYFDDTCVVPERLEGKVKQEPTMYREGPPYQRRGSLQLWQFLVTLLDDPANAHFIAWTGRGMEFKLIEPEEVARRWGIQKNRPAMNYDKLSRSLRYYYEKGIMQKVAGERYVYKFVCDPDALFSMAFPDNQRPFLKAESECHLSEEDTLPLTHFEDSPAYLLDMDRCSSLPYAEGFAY
Procedure, shortened: as §1

HSF1 = HSF1 (Homo sapiens, UniProt Q00613 1-529); settings: protein: recombinant; tags: N-terminal GST; chain copies: 3; dsDNA, one strand shown
Sequence of HSF1 (Q00613 whole entry): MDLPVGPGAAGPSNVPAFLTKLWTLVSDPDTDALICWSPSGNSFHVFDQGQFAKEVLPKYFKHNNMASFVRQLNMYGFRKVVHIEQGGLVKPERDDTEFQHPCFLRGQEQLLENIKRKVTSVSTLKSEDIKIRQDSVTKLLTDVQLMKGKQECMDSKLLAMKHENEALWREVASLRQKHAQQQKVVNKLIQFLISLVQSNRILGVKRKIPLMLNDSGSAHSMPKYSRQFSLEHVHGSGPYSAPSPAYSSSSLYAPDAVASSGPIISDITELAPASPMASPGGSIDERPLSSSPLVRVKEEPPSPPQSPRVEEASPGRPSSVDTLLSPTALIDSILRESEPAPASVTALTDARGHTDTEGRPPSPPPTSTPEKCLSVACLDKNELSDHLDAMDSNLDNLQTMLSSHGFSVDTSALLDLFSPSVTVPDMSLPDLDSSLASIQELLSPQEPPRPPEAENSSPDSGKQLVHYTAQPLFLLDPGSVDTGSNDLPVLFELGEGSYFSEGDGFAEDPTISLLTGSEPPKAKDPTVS
Procedure, shortened: as §1

SPIC = biological target: T8, SPIC (Homo sapiens, UniProt Q8N5J4 1-248); settings: protein: recombinant; tags: N-terminal GST; dsDNA, one strand shown
T8 sequence: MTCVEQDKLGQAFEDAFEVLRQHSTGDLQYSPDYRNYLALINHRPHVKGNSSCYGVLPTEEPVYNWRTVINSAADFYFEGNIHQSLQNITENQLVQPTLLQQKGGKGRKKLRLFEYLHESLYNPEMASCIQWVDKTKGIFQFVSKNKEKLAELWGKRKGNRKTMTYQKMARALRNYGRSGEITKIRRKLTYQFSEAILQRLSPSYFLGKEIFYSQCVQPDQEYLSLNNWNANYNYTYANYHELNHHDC
Procedure, shortened: as §1

ELF4 = ELF4 (Homo sapiens, UniProt Q99607 1-663); settings: protein: recombinant; tags: N-terminal GST; dsDNA, one strand shown
Sequence of ELF4 (Q99607 whole entry): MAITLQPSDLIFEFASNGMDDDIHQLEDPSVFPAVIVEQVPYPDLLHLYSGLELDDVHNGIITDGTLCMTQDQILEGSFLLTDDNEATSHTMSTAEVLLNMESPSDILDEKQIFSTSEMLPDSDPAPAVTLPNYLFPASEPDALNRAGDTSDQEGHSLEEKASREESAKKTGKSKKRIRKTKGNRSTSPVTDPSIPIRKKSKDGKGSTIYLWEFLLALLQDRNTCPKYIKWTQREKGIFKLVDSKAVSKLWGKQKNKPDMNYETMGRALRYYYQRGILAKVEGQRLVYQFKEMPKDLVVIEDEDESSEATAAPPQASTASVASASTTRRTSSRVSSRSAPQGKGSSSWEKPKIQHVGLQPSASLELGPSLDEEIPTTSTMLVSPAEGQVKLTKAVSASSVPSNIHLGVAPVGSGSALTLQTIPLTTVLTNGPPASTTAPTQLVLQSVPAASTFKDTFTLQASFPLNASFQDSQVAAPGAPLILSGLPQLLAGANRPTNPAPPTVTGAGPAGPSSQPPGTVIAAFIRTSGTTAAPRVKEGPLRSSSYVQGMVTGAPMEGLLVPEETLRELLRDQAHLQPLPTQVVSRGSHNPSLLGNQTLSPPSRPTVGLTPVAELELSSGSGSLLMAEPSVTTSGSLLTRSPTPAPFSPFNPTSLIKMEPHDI
Procedure, shortened: as §1

ELK4 = biological target: T9, ELK4 (Homo sapiens, UniProt P28324-2 1-405); settings: protein: recombinant; tags: N-terminal GST; dsDNA, one strand shown
T9 sequence: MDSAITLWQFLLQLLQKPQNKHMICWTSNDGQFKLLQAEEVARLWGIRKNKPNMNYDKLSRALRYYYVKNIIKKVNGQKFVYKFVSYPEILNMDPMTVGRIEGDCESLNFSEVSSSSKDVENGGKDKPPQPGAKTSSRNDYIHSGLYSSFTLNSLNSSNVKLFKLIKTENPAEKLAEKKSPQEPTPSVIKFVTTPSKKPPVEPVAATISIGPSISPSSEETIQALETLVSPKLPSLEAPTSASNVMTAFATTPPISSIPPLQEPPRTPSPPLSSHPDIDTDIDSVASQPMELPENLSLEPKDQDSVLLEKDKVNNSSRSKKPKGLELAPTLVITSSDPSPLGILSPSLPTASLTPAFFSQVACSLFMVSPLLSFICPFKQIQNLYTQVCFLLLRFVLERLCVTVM
Procedure, shortened: as §1

ETV2 = biological target: T10, ETV2 (Homo sapiens, UniProt O00321 1-342); settings: protein: recombinant; tags: N-terminal GST; dsDNA, one strand shown
T10 sequence: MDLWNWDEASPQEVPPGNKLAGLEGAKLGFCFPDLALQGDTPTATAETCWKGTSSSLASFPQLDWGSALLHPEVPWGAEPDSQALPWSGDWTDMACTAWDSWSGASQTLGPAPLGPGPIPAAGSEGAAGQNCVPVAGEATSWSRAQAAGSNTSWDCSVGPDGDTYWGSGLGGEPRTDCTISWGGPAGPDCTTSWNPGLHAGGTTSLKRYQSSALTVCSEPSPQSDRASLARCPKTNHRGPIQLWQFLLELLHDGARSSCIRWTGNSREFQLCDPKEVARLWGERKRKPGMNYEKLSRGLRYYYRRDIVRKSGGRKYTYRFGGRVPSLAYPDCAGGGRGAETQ
Procedure, shortened: as §1

ELF3 = biological target: T11, ELF3 (Homo sapiens, UniProt P78545 1-371); settings: protein: recombinant; tags: N-terminal GST; dsDNA, one strand shown
T11 sequence: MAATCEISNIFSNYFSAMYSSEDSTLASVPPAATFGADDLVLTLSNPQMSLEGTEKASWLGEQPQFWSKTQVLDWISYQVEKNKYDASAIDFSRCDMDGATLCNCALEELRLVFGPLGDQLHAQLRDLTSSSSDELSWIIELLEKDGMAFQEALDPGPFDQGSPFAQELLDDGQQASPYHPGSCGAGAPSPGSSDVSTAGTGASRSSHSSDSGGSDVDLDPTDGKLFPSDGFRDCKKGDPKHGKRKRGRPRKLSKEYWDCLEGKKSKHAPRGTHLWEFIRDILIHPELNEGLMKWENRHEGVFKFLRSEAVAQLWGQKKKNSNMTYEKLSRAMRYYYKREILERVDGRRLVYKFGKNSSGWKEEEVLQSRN
Procedure, shortened: as §1

CRX = CRX (Homo sapiens, UniProt O43186 1-299); settings: protein: recombinant; tags: N-terminal GST; dsDNA, one strand shown
Sequence of CRX (O43186 whole entry): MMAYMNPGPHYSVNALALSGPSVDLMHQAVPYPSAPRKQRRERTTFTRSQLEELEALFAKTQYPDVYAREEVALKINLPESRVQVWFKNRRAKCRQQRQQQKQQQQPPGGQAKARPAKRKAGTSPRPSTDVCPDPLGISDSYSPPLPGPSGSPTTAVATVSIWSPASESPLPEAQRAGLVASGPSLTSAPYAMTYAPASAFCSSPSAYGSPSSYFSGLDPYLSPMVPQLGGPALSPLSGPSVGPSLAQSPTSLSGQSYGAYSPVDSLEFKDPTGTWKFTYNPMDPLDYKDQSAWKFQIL
Procedure, shortened: as §1

ETV1 = ETV1 (Homo sapiens, UniProt P50549 1-477); settings: protein: recombinant; tags: N-terminal GST; dsDNA, one strand shown
Sequence of ETV1 (P50549 whole entry): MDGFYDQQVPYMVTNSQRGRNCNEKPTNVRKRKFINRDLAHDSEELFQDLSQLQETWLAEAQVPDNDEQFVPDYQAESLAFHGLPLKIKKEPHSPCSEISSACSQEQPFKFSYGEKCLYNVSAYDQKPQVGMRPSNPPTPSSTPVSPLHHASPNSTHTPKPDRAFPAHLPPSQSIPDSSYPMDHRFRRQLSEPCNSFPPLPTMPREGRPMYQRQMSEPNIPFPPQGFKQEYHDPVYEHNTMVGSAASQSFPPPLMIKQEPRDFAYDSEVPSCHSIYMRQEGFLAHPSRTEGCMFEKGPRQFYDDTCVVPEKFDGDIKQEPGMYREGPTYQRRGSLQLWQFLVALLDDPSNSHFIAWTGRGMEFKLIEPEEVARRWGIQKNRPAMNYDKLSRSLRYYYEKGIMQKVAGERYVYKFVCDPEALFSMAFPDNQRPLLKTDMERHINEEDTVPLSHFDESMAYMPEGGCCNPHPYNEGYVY
Procedure, shortened: as §1

GCTTCA
binding signal (FLI1): 1.35 fold enrichment (6-mer frequency, TF over GST control) | binding signal (ELK1): 1.39 fold enrichment (6-mer frequency, TF over GST control) | binding signal (GABPA): 1.28 fold enrichment (6-mer frequency, TF over GST control) | binding signal (ERG): 1.34 fold enrichment (6-mer frequency, TF over GST control) | binding signal (ELF1): 1.33 fold enrichment (6-mer frequency, TF over GST control) | binding signal (EHF): 1.4 fold enrichment (6-mer frequency, TF over GST control) | binding signal (SPI1): 1.24 fold enrichment (6-mer frequency, TF over GST control) | binding signal (SPIB): 1.31 fold enrichment (6-mer frequency, TF over GST control) | binding signal (ELK3): 1.27 fold enrichment (6-mer frequency, TF over GST control) | binding signal (FEV): 1.27 fold enrichment (6-mer frequency, TF over GST control) | binding signal (ETV5): 1.24 fold enrichment (6-mer frequency, TF over GST control) | binding signal (HSF1): 1.23 fold enrichment (6-mer frequency, TF over GST control) | binding signal (SPIC): 1.3 fold enrichment (6-mer frequency, TF over GST control) | binding signal (ELF4): 1.29 fold enrichment (6-mer frequency, TF over GST control) | binding signal (ELK4): 1.36 fold enrichment (6-mer frequency, TF over GST control) | binding signal (ETV2): 1.29 fold enrichment (6-mer frequency, TF over GST control) | binding signal (ELF3): 1.31 fold enrichment (6-mer frequency, TF over GST control) | binding signal (CRX): 1.1 fold enrichment (6-mer frequency, TF over GST control) | binding signal (ETV1): 1.23 fold enrichment (6-mer frequency, TF over GST control)
